PubChem BioAssay (EPA / NIEHS)
Several values for one entry are separate records, joined by “and”; a condition that tells them apart may be missing. Equal values may be shown once. A structure can be active in one record and inactive in another. Activity calls are given as the source filed them. How the source made its calls: active means hit-call score of the fitted dose curve at least 0.9, where 1 is the maximum; inactive means score below 0.9.

Assay: BSK_3C_SRB: Viability Assessment in the BioMAP Diversity Plus: 3C Assay (AID 2283023);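 further: fitted both ways against DMSO so a hit may be signal rise or drop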
Conditions: primary human endothelial cells (HUVEC)
Protocol: BSK_3C is a cell-based, multiplexed-readout assay that uses umbilical vein endothelium, a human vascular primary cell, with measurements taken at 24 hours after chemical dosing in a 96-well plate.BSK_3C_SRB is an assay component measured in the BSK_3C assay. It measures 0.1% sulforhodamine related to cell death using Sulforhodamine staining technology.Data from the assay component BSK_3C_SRB was analyzed into 1 assay endpoint. This assay endpoint, BSK_3C_SRB, was analyzed with bidirectional fitting relative to DMSO as the negative control and baseline of activity. Using a type of viability reporter, gain or loss-of-signal activity can be used to understand changes in the signaling. Furthermore, this assay endpoint can be referred to as a primary readout, because this assay has produced multiple assay endpoints where this one serves a signaling function. To generalize the intended target to other relatable targets, this assay endpoint is annotated to the cell morphology intended target family, where the subfamily is cell conformation.
The levels of cell surface (or secreted, indicated by the prefix "s") biomarker endpoints were measured by ELISA. Overt cytotoxicity to cells in confluent adherent cultures (all systems other than the BT system) was assessed by measuring total protein levels using sulforhodamine B (SRB) staining in parallel cultures at the time of biomarker measurements, indicated as SRB endpoints. For proliferation assays for adherent cell types, individual cell types are cultured at sub-confluence and relative cell numbers quantified by SRB staining at time points optimized for each system (48 h: 3C and CASM3C systems; 72 h: BT and HDF3CGF systems; 96 h: SAg system). SRB was performed by staining cells with 0.1% SRB after fixation with 10% TCA and reading wells at 560 nm.Viability and proliferation of PBMC (T cells) was quantified by Alamar Blue reduction for the SAg and BT systems. For PBMC viability (referred to as PBMC Cytotoxicity within the assay endpoint names), cells were plated (75,000/well in a 96-well plate) and then chemical samples added for 1 h before addition of activators, SEB and TSST-1 (20 ng/mL final concentration each). Cells were incubated for 90 h. Then, Alamar Blue (20 uL/well) (Invitrogen, Cat DAL1100) was added for 6 h, and the plates were read with a fluorescence microplate reader at 546/580 nm (excitation/emission). For PBMC proliferation, cells were plated and activated as above but incubated for only 16 h prior to addition of Alamar Blue. Plates were read after 6 h.

Structure (SMILES)	outcome	AC50
O=[N+]([O-])c1ccc(Cl)c(Cl)c1	inactive	
COP(N)(=S)OC	inactive	
OCC(F)(F)OC(F)(F)C(F)(F)OC(F)(F)C(F)(F)OC(F)(F)CO	inactive	30 µM (active)
CCOP(=S)(OCC)SCn1nnc2ccccc2c1=O	inactive	
Cc1ccc([N+](=O)[O-])cc1C	inactive	
O=P(Oc1ccccc1)(Oc1ccccc1)Oc1ccccc1		30.2 µM (active)
CCNc1nc(Cl)nc(NC(C)(C)C)n1	inactive	
CCN(CC)c1ccccc1	inactive	
OCC(F)(F)OC(F)(F)C(F)(F)OC(F)(F)C(F)(F)OC(F)(F)F		25.7 µM (active) and 49.8 µM (active)
CC(C)(C)c1ccccc1OP(=O)(Oc1ccccc1)Oc1ccccc1		20 µM (active)
C=CC(=O)OCC(CC)(COC(=O)C=C)COC(=O)C=C		2.33 µM (active)
CC(Cc1ccc(OCC(=O)O)cc1)NCC(O)c1csc(C(F)(F)F)n1 (stereo not given)	inactive	
Cc1ccc(N)cc1N	inactive	
CCOP(=S)(Oc1ccc([N+](=O)[O-])cc1)c1ccccc1 (stereo not given)	inactive	
O=C(O)C1C(C(=O)O)C2(Cl)C(Cl)=C(Cl)C1(Cl)C2(Cl)Cl (stereo not given)	inactive	
COP(=O)(O)OC	inactive	
c1ccc(OP(Oc2ccccc2)Oc2ccccc2)cc1	inactive	
O=C(O)C(F)(F)OC(F)(F)C(F)(F)OC(F)(F)F	inactive	
OCC1CO1 (stereo not given)	inactive	
Cc1c([N+](=O)[O-])cc2c(c1[N+](=O)[O-])C(C)(C)CC2(C)C	inactive	

Structure (SMILES)	outcome	AC50
Nc1ccc(Cl)cc1	inactive	
Cc1ccc2c(c1N)C(=O)c1ccccc1C2=O		4.25 µM (active)
CC(O)C(F)(F)C(F)(F)F (stereo not given)	inactive	
N#Cc1cc([N+](=O)[O-])ccc1N	inactive	
CC(Cl)CN(C)C (stereo not given)	inactive	
COP(=O)(CCC(=O)NCO)OC	inactive	
CCOS(=O)(=O)OCC	inactive	
CN(C)C(=O)Cl	inactive	
COC(=O)C(F)(F)C(F)(F)OC(F)(C(F)(F)F)C(F)(F)OC(F)=C(F)F (stereo not given)	inactive	
C=CC(=O)OCC(F)(F)C(F)F	inactive	
CCCCCCCc1ccc(O)cc1		39.2 µM (active)
O=C(O)C(F)(F)C(F)(F)C(=O)O	inactive	
NC(=O)C(F)(F)C(F)(F)F	inactive	
FC(F)(F)C(F)(C(F)(F)F)C(F)(F)C(F)(F)CC1CO1 (stereo not given)	inactive	
CCCN(CCC)c1c([N+](=O)[O-])cc(C(C)C)cc1[N+](=O)[O-]		28.9 µM (active)
CCOP(=S)(OCC)SCSc1ccc(Cl)cc1	inactive	
O=S(=O)(F)C(F)(F)C(F)(F)C(F)(F)C(F)(F)C(F)(F)C(F)(F)C(F)(F)C(F)(F)F	inactive	
Nc1cc2c3c(c1)C(c1ccccc1)=N[C@@H](NC(=O)c1cccnc1)C(=O)N3CC2	inactive	
CCCCC(CC)COP(=O)(Oc1ccccc1)Oc1ccccc1 (stereo not given)		9.7 µM (active)
